From PubChem BioAssay (Tox21) come the findings set out here.

Records with an inconclusive call do not appear. Values without a mark were called inactive. The source made the active and inactive calls. Calls come from the whole dose curve; as a rule, active = well fitted activation curve with a large enough effect in the repeat runs; inconclusive = weak or mixed curves; inactive = no such curve, though single readings can be large or run the other way.
% is set by controls: 0 for no effect and ±100 for the full control effect; potency is the fitted concentration of half-maximal effect.

Nuclear receptor subfamily 1 group I member 3 (Homo sapiens), sequence (Q14994 whole entry, looked up): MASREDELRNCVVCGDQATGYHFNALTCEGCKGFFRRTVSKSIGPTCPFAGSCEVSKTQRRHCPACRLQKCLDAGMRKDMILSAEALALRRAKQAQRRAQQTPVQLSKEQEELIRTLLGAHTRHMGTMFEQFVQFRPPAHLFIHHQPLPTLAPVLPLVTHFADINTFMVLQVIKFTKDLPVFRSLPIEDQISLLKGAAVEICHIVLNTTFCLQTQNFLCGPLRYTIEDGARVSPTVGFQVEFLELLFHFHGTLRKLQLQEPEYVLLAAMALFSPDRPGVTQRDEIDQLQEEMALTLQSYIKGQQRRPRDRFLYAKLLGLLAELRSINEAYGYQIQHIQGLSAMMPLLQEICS

This experiment addresses Nuclear receptor subfamily 1 group I member 3 (Homo sapiens) (UniProt Q14994). The experiment can be described thus: qHTS assay to identify small molecule agonists of the constitutive androstane receptor (CAR) signaling pathway (AID 1224839).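 For activation: HepG2 cells stably carrying human CAR and a CYP2B6 luciferase reporter.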 Note: nearly all actives have a fitted effect of over 15% in size. The conditions noted are these: HepG2 hCAR CYP2B6-luciferase, agonist mode, 24 h; series mostly up to 92.4 µM; activation: at the top concentration. The source says:
National Center for Advancing Translational Sciences [NCATS] NIH Chemical Genomics Center [NCGC] U.S. Environmental Protection Agency [EPA] National Institutes of Environmental Health Sciences [NIEHS] National Toxicology Program [NTP] Assay overview: The constitutive androstane receptor (CAR) is a nuclear receptor which regulates multiple drug metabolizing enzymes (DMEs) and transporters. Activating CAR will generally increase the transcription and subsequent translation of CYP2B6 and CYP3A4. These two DMEs represent about 50% of the drug metabolizing potential in the body. […] Recently, there have also been studies performed indicating CARs role in energy metabolism and cancer therapy. Therefore, inducing CARs activity could have a potential effect on diabetes and cancer. Identifying environmental toxins and compounds which modulate CAR, through the use of the Tox21 10K compound collection, will be an important step in determining the toxicity and potential therapeutic effects these factors will have on the human body.
Assay Protocol Summary: A double-stable (hCAR and CYP2B6-2.2kb) transfected cell line, derived from human hepatoma (HepG2) cells, was utilized for the duration of the quantitative high-throughput screens. The HepG2-CYP2B6-hCAR cells suspended in DMEM culture medium supplemented with 10% FBS, 5 ug/mL blasticidin, 0.5 mg/mL geneticin, 100 U/mL penicillin and 100 ug/mL streptomycin were dispensed at 2500 cells/4 uL/well in 1536-well white solid bottom plates using a Multidrop Combi. After the assay plates were incubated at 37 C/5% CO2 for 4 hrs, 23 nL of compounds at 15 concentrations (from 5-48 columns) or positive control (from 1 to 4 columns) were transferred to the assay plates using a Pintool station. One uL of PK11195, was added using a Flying Reagent Dispenser to generate a final concentration of 0.75 uM PK11195 inside each well. After a 24 hr incubation period at 37 C/5% CO2, four uL of ONE-Glo reagent was added into the assay plates using a Flying Reagent Dispenser. After a 30 min incubation period at room temperature, the luminescence intensity in the assay plates was measured using a ViewLux plate reader.
In the case of `CC(C)=C1CC[C@@H](C)CC1=O`, the “activation” value was 1.2%.

Consider `CS(C)(=O)=O`, for which the “activation” value was -2.81%.

Take `CCCCCCCC/C=C/CCCOC(C)=O`: the “activation” value was -0.3%.

As for `COC(=O)NCCC[Si](OC)(OC)OC`, the “activation” value was -0.779%.

In the case of `Cc1cccc(C)n1`, the “activation” value was -0.31%.

Regarding `O=C[C@H](O)[C@H](O)[C@H](O)CO`, the “activation” value was -1.54%.

Consider `CC1=CCC(=O)O1`, for which the “activation” value is 2.54%.

`OCCN1CN(CCO)CN(CCO)C1`: the “activation” value is -1.33%.

As for `CC1CCCCC1`, the “activation” value was -0.445%.

With `CCCCCCOc1ccc(O)cc1`, the Potency was 27.3 µM (active).

Regarding `NCCCCCCNCCCCCCN`, the “activation” value is -0.257%.

For `OCCC(O)CO` (stereo not given), the “activation” value was -0.245%.

As to `O=C1NCCN1CCN1CCC(c2cn(-c3ccc(F)cc3)c3ccc(Cl)cc23)CC1`, the “activation” value is -17.1% [at 42.5 µM].

In the case of `CCc1cccc(C)c1`, the “activation” value was -4.8%.

Take `CC=O`: the “activation” value was -12.9%.

Take `Cc1cncc(C)c1`: the “activation” value was 0.879%.

On to `C=CC(=O)OCCOCC(CC)(COCCOC(=O)C=C)COCCOC(=O)C=C`, for which the “activation” value was -21.7%.

As to `CC(=O)Oc1ccc(C2(c3ccc(OC(C)=O)cc3)Oc3ccccc3NC2=O)cc1`, the “activation” value was -10.2% [at 42.5 µM].

As to `CC[N+](CC)(CC)Cc1ccccc1`, the “activation” value is -0.885%.

Regarding `Cc1ccc(-n2[nH]c(C)c(N=Nc3cccc(-c4cccc(C(=O)O)c4)c3O)c2=O)cc1C`, the “activation” value is 1.02% [at 42.5 µM].

`COc1ccc(C#N)cc1`: the “activation” value was 2.59%.

With `CCOC(OCC)C(=O)c1ccccc1`, the “activation” value was 0.473%.

Take `O=C1C=CC(=O)N1c1ccccc1`: the “activation” value is -23.1%.

`CC(=O)OC(OC(C)=O)c1ccc([N+](=O)[O-])o1`: the “activation” value is -24%.

In the case of `CCCN(CCc1cccs1)[C@H]1CCc2c(O)cccc2C1`, the “activation” value was 0.794% [at 42.5 µM].

With `COc1cc(C=C2CCC/C(=C\c3ccc(O)c(OC)c3)C2=O)ccc1O`, the “activation” value was -0.902% [at 42.5 µM].

Turning to `CC(C)C(=O)OCc1ccccc1`, the “activation” value is -2.14%.

With `CN(C)CCCN1c2ccccc2Sc2ccc(C(F)(F)F)cc21`, the “activation” value is -3.33% [at 42.5 µM].

`C=C(C)C(=O)OCCC[Si](Cl)(Cl)Cl`: the “activation” value is -5.01%.

For `CC1(C)COCN1`, the “activation” value was 2.13%.

In the case of `O=C(O)Cc1ccc(OCCNC[C@H](O)c2ccccc2)cc1`, the “activation” value was -0.204% [at 42.5 µM].

For `CCCCCCCC/C=C\CCCCCCCC(=O)NCc1ccc(O)c(OC)c1`, the “activation” value was 0.545% [at 42.5 µM].

As for `CCc1cccc(CC)c1NC(=O)C(=O)O`, the “activation” value is -0.623%.

Take `CC(=O)c1ccccc1N`: the “activation” value was -0.301%.

For `C/C=C/C=N/NC(=O)c1ccncc1`, the “activation” value is 3.1% [at 42.5 µM].

In the case of `CCCCCCCCCCOCC(O)CN` (stereo not given), the “activation” value is -18% [at 42.5 µM].

For the compound `CCOC(=O)CC(C)O` (stereo not given), the “activation” value is 1.66%.

Take `CC(C(O)c1ccccc1)N(C)CCOC(c1ccccc1)c1ccccc1` (stereo not given): the “activation” value was -6.06% [at 42.5 µM].

As to `SCCCCCCCCS`, the “activation” value was -0.972%.

Turning to `C1CC(COCC2CO2)CCC1COCC1CO1` (stereo not given), the “activation” value is -1.13%.
